# ± gives the standard deviation of the averaged measurements. Whole data set: some 33,000 sequences, median “E-score (dimensionless, -0.5 to 0.5)” near -0.046, cut for the highest 2% near 0.36. The entries come from a sample that favours the highest values as a whole.
# Test system: T1, SpTbr T-box DNA-binding domain (GST fusion)
# T1 sequence: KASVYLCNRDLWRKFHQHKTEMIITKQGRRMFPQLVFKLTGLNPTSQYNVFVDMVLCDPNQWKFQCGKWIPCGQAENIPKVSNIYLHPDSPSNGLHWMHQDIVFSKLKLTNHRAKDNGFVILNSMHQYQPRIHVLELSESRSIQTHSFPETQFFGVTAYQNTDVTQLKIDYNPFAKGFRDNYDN
# Test: PBM E-score of 8-mer (E-score (dimensionless, -0.5 to 0.5)); Tbr is Tbrain of the sea star Patiria miniata (Pm) or the sea urchin Strongylocentrotus purpuratus (Sp); higher = stronger binding preference
# Conditions: the construct has about 5 more residues each side
# Method in brief: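 Using the Universal PBM Analysis Suite, every ungapped 8-mer received an enrichment E-score averaged over duplicate arrays. Probe intensities came from double-stranded Universal Agilent oligonucleotide arrays incubated with 200 nM GST-fused Tbr T-box DNA-binding domain in PBS (pH 7.5). That protein was expressed in BL21 E. coli at 20 °C and purified by glutathione affinity chromatography.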
row,Sequence,PBM E-score of 8-mer
1,AGGTGGTG,0.34049 ± 0.00016
2,ATGTGTGG,0.356 ± 0.007
3,CACCTAAG,0.383 ± 0.019
4,GATTCACC,-0.0546 ± 0.0018
5,AATCACAA,0.212 ± 0.018
6,CATCACAC,0.451 ± 0.0075
7,CACTCACG,0.266 ± 0.052
8,TATTCTCA,0.264 ± 0.061
9,ACACTCCT,0.193 ± 0.021
10,ACCGACAT,-0.042 ± 0.038
11,GTCAAGCA,0.0528 ± 0.058
12,CTAATGCA,0.038 ± 0.071
13,ATGTGACA,0.409 ± 0.0051
14,CGGTGTCA,0.398 ± 0.02
15,AGGTGCTG,0.4215 ± 0.0039
16,AAAGGTGA,0.316 ± 0.0022
17,CGATGACG,0.0899 ± 0.049
18,ATAGGCTG,0.0188 ± 0.056
19,ATGGGGAG,-0.243 ± 0.051
20,AAGGAGAT,-0.0983 ± 0.019
21,ACACCTCA,0.4607 ± 0.0039
22,CAGCCTCC,-0.239 ± 0.021
23,CGCACCAG,0.242 ± 0.0071
24,ATCGTTGC,-0.00439 ± 0.021
25,CCTGTGCG,0.125 ± 0.025

row,Sequence,PBM E-score of 8-mer
1,GATGCGAC,0.216 ± 0.022
2,AATCTCAC,0.366 ± 0.016
3,CCAGCGCG,0.0431 ± 0.073
4,AACACTCC,0.283 ± 0.039
5,CACCTTGC,0.389 ± 0.013
6,GAGTGTGA,0.478 ± 0.0052
7,CAGAAGCC,-0.308 ± 0.064
8,CAGTGTCA,0.3068 ± 0.002
9,GGTGACAA,0.459 ± 0.011
10,CCAGCCGG,-0.00031 ± 0.015
11,ATAAGAGC,-0.19 ± 0.022
12,TCGCCAGA,0.0255 ± 0.017
13,CAGAGCGC,-0.00751 ± 0.044
14,CCCTGTCG,-0.00439 ± 0.04
15,CTGTGTGC,0.000685 ± 0.012
16,CCTAGGCC,-0.0372 ± 0.013
17,ATCGTCAC,0.381 ± 0.011
18,ATGTGAGA,0.414 ± 0.018
19,GCCCCTGA,-0.091 ± 0.031
20,CCGCCACA,0.157 ± 0.021
21,ACCCCCTC,-0.0672 ± 0.037
22,TACGTTCA,-0.0963 ± 0.066
23,GGACACAC,0.0866 ± 0.0081
24,GAGGTGGC,0.3855 ± 0.0037
25,GATAACAA,0.27 ± 0.027

row,Sequence,PBM E-score of 8-mer
1,GAAAGTGA,0.293 ± 0.039
2,AAGAGGTA,-0.272 ± 0.035
3,AGGTGAGG,0.4113 ± 0.0021
4,CCAGCGGA,-0.0913 ± 0.043
5,AGTGTTGC,0.346 ± 0.0099
6,AGCGTCCC,-0.148 ± 0.0096
7,GACCTCGA,-0.0589 ± 0.014
8,ATGTCATA,-0.202 ± 0.0053
9,CCCTTGCG,-0.0683 ± 0.034
10,AGTACCGG,-0.341 ± 0.03
11,CGAGCACA,-0.0373 ± 0.063
12,AATCTGAG,0.0009 ± 0.0013
13,ACTAACAC,0.402 ± 0.0071
14,CACCTGCC,0.3954 ± 0.00044
15,GTTCGCCA,0.158 ± 0.011
16,ATCAGGAC,-0.3 ± 0.086
17,ATAGAGCG,-0.0811 ± 0.011
18,ACACCTAC,0.462 ± 0.0061
19,AGCACCCT,0.202 ± 0.025
20,GTTGTCTA,-0.123 ± 0.027
21,AGTTAGCA,0.284 ± 0.045
22,CTTCACTA,0.0992 ± 0.0044
23,AACCTGAC,0.121 ± 0.003
24,AAAAGGTG,0.41 ± 0.0094
25,GTGACAAA,0.38303 ± 5.7e-05

row,Sequence,PBM E-score of 8-mer
1,AAGGTGCA,0.35 ± 0.01
2,ATCACTTC,0.226 ± 0.033
3,ATAGCCGG,-0.203 ± 0.015
4,TAATATTA,-0.13 ± 0.033
5,CGATCACA,0.396 ± 0.0068
6,ATTAGGAG,-0.247 ± 0.041
7,GACGCCTC,0.328 ± 0.017
8,TGCATTAA,0.022 ± 0.05
9,AGTGGGGG,-0.0909 ± 0.05
10,AGACTCTC,-0.0738 ± 0.045
11,AGTCCTGG,-0.262 ± 0.021
12,CACACCGG,0.175 ± 0.059
13,CCCACCTA,0.282 ± 0.013
14,AGTGTTGG,0.3684 ± 7.1e-06
15,CTTGCCAA,0.153 ± 0.021
16,GACCTGCC,0.0636 ± 0.012
17,ACACTCTC,0.3695 ± 0.0036
18,AGTAGGAG,-0.00869 ± 0.02
19,AGAGTGTA,0.0671 ± 0.0042
20,CCTTACAC,0.3668 ± 0.0022
21,AACGTGCG,0.32 ± 0.0051
22,ACACTTGG,0.367 ± 0.022
23,CCACACTA,0.279 ± 0.029
24,AGCTGTTG,0.208 ± 0.0081
25,GTAGATAA,-0.151 ± 0.039

row,Sequence,PBM E-score of 8-mer
1,ACGTGTCA,0.458 ± 0.0068
2,GACTCACA,0.313 ± 0.038
3,ATTTGTGA,0.181 ± 0.085
4,AGTGTGAC,0.445 ± 0.011
5,CACAAGTG,0.38 ± 0.016
6,ACACATAT,0.407 ± 0.0072
7,CCTAACAG,0.0988 ± 0.11
8,CCCACTCG,0.05 ± 0.13
9,CATTAACA,0.329 ± 0.029
10,CCATGGCG,-0.204 ± 0.015
11,AACCTAGC,-0.0309 ± 0.0034
12,GCAGGTAA,-0.0374 ± 0.063
13,AAGCGTTG,0.192 ± 0.056
14,AGGCGTCA,0.41 ± 0.005
15,GCCGACAC,0.397 ± 0.0048
16,CCCACACG,0.15 ± 0.1
17,AATGTTAA,-0.0502 ± 0.052
18,GCTACCTA,-0.0771 ± 0.051
19,CCGTGTTA,0.158 ± 0.029
20,CAGCTTGG,-0.00698 ± 0.044
21,GTGGAAAA,0.125 ± 0.036
22,GGTGTTGA,0.4631 ± 0.0038
23,GGTTGCGA,0.266 ± 0.015
24,TTCGCCAA,0.124 ± 0.054
25,CCTAACCG,-0.163 ± 0.039

row,Sequence,PBM E-score of 8-mer
1,CGTTGGGC,-0.255 ± 0.022
2,ACGTGACC,0.135 ± 0.082
3,AAAGCGCT,0.0608 ± 0.028
4,ATATTGGC,0.12 ± 0.019
5,AAGGCGTC,0.372 ± 0.035
6,GCAGCCAC,0.126 ± 0.026
7,ACACACCT,0.44741 ± 0.0002
8,CGTTAAAA,0.0585 ± 0.1
9,GCTCGCAC,0.4252 ± 0.0014
10,GGTAGCTA,-0.314 ± 0.032
11,AAGTGAGG,0.2725 ± 0.0021
12,ATGCGATA,0.0476 ± 0.028
13,AATGTGTC,0.413 ± 0.012
14,GACCTCTC,-0.153 ± 0.016
15,GCACTTAC,0.208 ± 0.017
16,CGGTGTAA,0.216 ± 0.014
17,CCGACAAC,0.159 ± 0.048
18,ACGGCTCA,-0.0392 ± 0.022
19,CCGTTAGG,0.0143 ± 0.029
20,TTATTGAA,-0.142 ± 0.024
21,GCCAATCC,-0.0232 ± 0.048
22,CAGGCCTC,-0.159 ± 0.029
23,GAACACCC,0.116 ± 0.0077
24,ATGGCACC,0.3573 ± 0.0028
25,CGCTAACG,0.373 ± 0.0088

row,Sequence,PBM E-score of 8-mer
1,CAAGCACC,0.0313 ± 0.011
2,AGCCAACT,-0.173 ± 0.045
3,GGGCGTGA,0.44 ± 0.015
4,AGCGGGCA,-0.0395 ± 0.016
5,CGTTGTGA,0.162 ± 0.028
6,CGAAAACG,0.0298 ± 0.05
7,GCAAACCC,-0.0464 ± 0.01
8,AGGTGGCA,0.432 ± 0.015
9,TGAGCCAA,-0.229 ± 0.019
10,AACGTGTG,0.4114 ± 0.0041
11,ACTGCGAT,0.117 ± 0.0014
12,ATAGCCAT,-0.118 ± 0.018
13,AACCTCCG,0.0095 ± 0.07
14,AGGAGGTA,-0.0388 ± 0.051
15,AGTCACAT,0.1318 ± 0.0012
16,AAACCGCG,0.0876 ± 0.057
17,ACTTTCAA,0.0855 ± 0.0062
18,ATCAGGTC,-0.171 ± 0.075
19,GGGGGCGA,-0.0505 ± 0.016
20,CCGCTAAC,0.16 ± 0.031
21,ACCACACA,0.248 ± 0.037
22,GATGTCAC,0.296 ± 0.023

# Source: the supplement of paper PMC4166925
